From PubChem BioAssay (NCI)
About 83,000 compounds went through this panel and 20% of them were active in at least one assay; those are over-represented in the sample as a whole.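 48-hour exposure, single concentration, 96-well plates; percent growth endpoint where 0 means no net growth. Active: below 10.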 A number with no mark means an inactive call. Calls of active or inactive are those of the source.

What follows are molecules tested on HL-60(TB) leukemia (assay: NCI-60 one-dose screen, 48 h (100 = growth as untreated, 0 = no growth, -100 = all killed)). Conditions: 10 µM unless noted.

Row | Structure (SMILES) | growth
1 | CN=C1C=C/C(=N/N=c2/ccn(O)cc2C)C=C1C | 75.6%
2 | CCCCCCCO | 114%
3 | Nc1nc(N)c2cc(S(=O)(=O)c3cccc(C(F)(F)F)c3)ccc2n1 | 30.9%
4 | O=C(N/N=C/c1ccc(Cl)cc1)c1ccccc1Nc1cccc(C(F)(F)F)c1 | 84.7%
5 | CCOC(=O)C1=NN(c2ccccc2)C2=NC(=O)/C(=C\c3cn(-c4ccccc4)nc3-c3cc4ccccc4o3)C(=O)N12 | 76.4%
6 | CC(C)/C=N/NC(N)=S | 104%
7 | N#Cc1c(NC(=O)NCc2ccccc2)sc2c1CCCCC2 | -8.46% (active)
8 | CC1(C)C2=C(C(=O)N1Cc1ccccc1)C(c1ccco1)N(C(=O)C1CCC1)CCN2 (stereo not given) | 99.1%
9 | CCc1nn2c(-c3ccc(Cl)cc3C)c(-c3cc(OC)c(OC)c(OC)c3)nc2s1 | 73.6%
10 | Cc1[nH]c(C(=O)Nc2ccc(C(N)=O)cc2NC(C)C)c(Cl)c1Cl | 99.7%
11 | O=C1Nc2ccc(Br)cc2C1=O | 99.6%
12 | CC(=O)Nc1c(Cl)cc2c(c1Cl)Cc1ccccc1-2 | 99.7%
13 | CC(=O)C1CCC(C)=CC1=O (stereo not given) | 119%
14 | COC(=O)[C@]12CC[C@@H](C)[C@H](C)[C@@H]1C1=CC[C@@H]3[C@@]4(C)C(C=O)=C[C@@](C)(CO)C4=CC[C@@]3(C)[C@]1(C)CC2 | 16.1%
15 | Nc1nc2ncc(CNc3ccc(C(=O)NC(CCC(=O)NC(CCC(=O)NC(CCC(=O)NC(CCC(=O)NC(CCC(=O)O)C(=O)O)C(=O)O)C(=O)O)C(=O)O)C(=O)O)cc3)nc2c(=O)[nH]1 (stereo not given) | 93.5%
16 | O=C1CCC(=O)CC1 | 97.7%
17 | CCCNCCC(C)=O | 108%
18 | Nc1ccc(F)cc1F | 97.9%
19 | C=C(C)C1CC(O)C2(C)CCCC3C2C1CC(C)C3(C)CC/C(C)=C/C(O)C1CCC(=O)c2c(OC)cc(OC)cc21 (stereo not given) | 22.4%
20 | CCCCCCCCNC(C)C(O)c1ccc(SC(C)C)cc1 (stereo not given) | -70.1% (active)

Row | Structure (SMILES) | growth
21 | CC(C)(C)CC(C)(C)Nc1c(-c2c(O)c3ccccc3oc2=O)nc2sc3ccccc3n12 | 21.6%
22 | Cc1cc(N2CCOCC2)nc(N[C@@H]2CCC[C@H](Nc3ccnc4cc(Cl)ccc34)C2)n1 | -69.5% (active)
23 | O=C1C=CC2=C3c4cc(O)c(O)cc4CC3(O)COC2=C1O (stereo not given) | 102%
24 | COc1cc2oc(-c3ccc(O)cc3)cc(=O)c2c(O)c1-c1c(OC)cc(O)c2c(=O)cc(-c3ccc(O)cc3)oc12 | 0.122% (active)
25 | CCCN(CCC)c1ccc(/C=C/c2ccc3cc(OCC)ccc3n2)cc1 | 54.3%
26 | COc1cc(Br)c(-c2nc(-c3ccccc3)c(-c3ccccc3)n2Cc2ccccc2)cc1OC | 18.6%
27 | C=C(C)[C@@H]1CC[C@]2(C(=O)N3CCN(C)CC3)CC[C@]3(C)[C@H](CC[C@@H]4[C@@]5(C)C/C(=C/c6ccncc6)C(=O)C(C)(C)[C@@H]5CC[C@]43C)[C@@H]12 | -21.7% (active)
28 | CC(NC(=O)Oc1cccc2ccccc12)c1ccccc1 (stereo not given) | 44.8%
29 | Cc1ccc2c(n1)C(=O)C(Oc1ccc(F)cc1)=CC2=O | 54%
30 | COc1ccc(Cl)cc1Nc1nc(C(F)(F)F)ccc1C(=O)N/N=C/c1ccc(N(C)C)cc1 | 85.4%
31 | CCCCOC(=O)c1cc(O)c(O)c(O)c1 | 24.7%
32 | O=C1NC(=O)/C(=C\c2ccncc2)N1 | 119%
33 | CCOC(=O)C(=O)C=P(c1ccccc1)(c1ccccc1)c1ccccc1 | 103%
34 | COc1ccccc1N1CCN(CC(O)COc2c(Br)c(Br)c(Br)c3c2OC(C)(C)C3)CC1 (stereo not given) | 10.3%
35 | O=c1c2cccc(F)c2sc2c(NCCCNCCO)nc3ccccc3c12 | -6.55% (active)
36 | CC(O)C(F)(F)C(F)(F)C(F)(F)F (stereo not given) | 101%
37 | CCCCCCCCCCCCS(=O)CC(C)O (stereo not given) | 99%
38 | COC(=O)/C=C1/SC(=Nc2ccc(C(F)(F)F)cc2)N(CCc2c[nH]c3ccc(O)cc23)C1=O | -33.1% (active)
39 | CC(C)N(C(=O)c1ccccc1)C(C)C | 100%
40 | Cc1ccc(S(=O)(=O)c2ccc3[nH]c(=O)[nH]c(=O)c3c2)cc1 | 89.3%
